# From PubChem BioAssay
# VDR inh = Inhibitors of the vitamin D receptor (VDR): qHTS; AID 504847, 2011; 400,000 compounds, 0.93% hits; Potency, µM, inactives show max response, negative = inhibition, most hits filed as inhibitors; Vitamin D3 receptor (Homo sapiens), P11473; VDR-SRC2-3 peptide fluorescence polarization, 2 h
#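 The screen uses fluorescence polarization to detect compounds that interfere with recruitment of the SRC2-3 coactivator peptide to VDR; plates are read after 2 h at room temperature.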
# mIDH1 inhibitor = qHTS for Inhibitors of mutant isocitrate dehydrogenase 1 (IDH1): qHTS; IDH1-R132H enzyme, NADPH consumption, diaphorase/resazurin fluorescence; Potency, µM (titrated, usually from 76.6 µM), inactives show top-dose activity change, negative = inhibition, most hits filed as inhibitors; Isocitrate dehydrogenase [NADP] cytoplasmic (Homo sapiens), O75874; 390,000 compounds, 0.093% hits; AID 602179, 2012; also: nearly all actives have a fitted effect of over 65% in size
#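 IDH1-R132H (0.5 ug/mL) preincubated 30 min with compound, then NADPH (0.016 mM) and alpha-KG (2 mM) added; 80 min at RT, pH 7.5. Remaining NADPH coupled via diaphorase/resazurin to fluorescence (540/590 nm); concentration-response curves normalized to no-enzyme control.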
# PLK1 PBD block = qHTS for Inhibitors of PLK1-PDB (polo-like kinase 1 - polo-box domain): Primary Screen | Serine/threonine-protein kinase PLK1 (Homo sapiens), P53350 | Plk1 PBD binding of FITC phosphopeptide, fluorescence polarization | Potency, µM, for inactives: max response, negative = inhibition, most hits filed as inhibitors | 360,000 compounds, 2.8% hits | AID 720504, 2013; also: series mostly up to about 57 µM; nearly all actives have a fitted effect of over 65% in size
# Target sequence (P53350 whole entry, looked up, the tested form may be a part): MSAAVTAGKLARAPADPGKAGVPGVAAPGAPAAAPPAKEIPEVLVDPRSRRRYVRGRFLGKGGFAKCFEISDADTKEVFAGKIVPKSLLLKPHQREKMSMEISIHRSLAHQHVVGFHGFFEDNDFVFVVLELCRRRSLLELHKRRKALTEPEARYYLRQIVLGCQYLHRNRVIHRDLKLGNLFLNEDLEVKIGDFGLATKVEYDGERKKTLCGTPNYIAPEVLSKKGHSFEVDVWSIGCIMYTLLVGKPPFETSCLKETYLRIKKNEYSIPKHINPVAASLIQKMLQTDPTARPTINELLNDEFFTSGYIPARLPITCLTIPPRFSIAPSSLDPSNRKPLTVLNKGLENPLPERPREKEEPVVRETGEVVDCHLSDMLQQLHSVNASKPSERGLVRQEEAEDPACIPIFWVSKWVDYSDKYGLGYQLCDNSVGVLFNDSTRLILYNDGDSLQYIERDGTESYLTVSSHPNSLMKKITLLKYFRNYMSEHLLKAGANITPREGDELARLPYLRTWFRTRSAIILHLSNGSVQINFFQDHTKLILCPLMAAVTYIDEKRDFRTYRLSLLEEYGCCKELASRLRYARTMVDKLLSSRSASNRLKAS
# rTrxR1 inhibitor = qHTS Assay for Inhibitors of Mammalian Selenoprotein Thioredoxin Reductase 1 (TrxR1): qHTS; Thioredoxin reductase 1, cytoplasmic (Rattus norvegicus), O89049; recombinant rTrxR1, NADPH fluorescence consumption, selenite substrate; Potency, µM (highest dose often 114 µM), inactives show at the top dose activity change, negative = inhibition, actives largely listed as inhibitors; 390,000 compounds, 1% hits; AID 588453, 2011; also: nearly all actives have a fitted effect of over 65% in size
#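 Rat TrxR1 (90 nM in the dispensed reagent) was pre-reduced with 400 uM NADPH for 5 min at room temperature, then incubated with compound for 15 min. After 400 uM selenite was added, NADPH fluorescence (Ex 340/Em 450 nm) was followed for 8 min.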
# Sfp PPTase inh = qHTS Assay for Inhibitors of Bacillus subtilis Sfp phosphopantetheinyl transferase (PPTase); 310,000 compounds, 3.5% hits; Biochemical Sfp PPTase activity, qHTS; 4'-phosphopantetheinyl transferase ffp (Bacillus subtilis), Q9F4F7; Potency, µM, inactives show largest response in the series, negative = inhibition, actives largely listed as inhibitors;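 also: the enzyme is Sfp with the accession as filed and its product quenches rhodamine fluorescence; 0% = enzyme reaction without inhibitor and -100% = no enzyme wells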
#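 Reaction rates are the 30-min fluorescence difference (ex 525, em 598 nm) in wells containing 15 nM Sfp, 5 uM rhodamine-CoA and 12.5 uM BHQ-2-YbbR at pH 7.6 with 10 mM MgCl2.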
# TrxR1 substrate = qHTS Assay for Substrates of Mammalian Selenoprotein Thioredoxin Reductase 1 (TrxR1): qHTS. Thioredoxin reductase 1, cytoplasmic (Rattus norvegicus), O89049. purified TrxR1 substrate turnover, NADPH consumption readout. Potency, µM (top dose mostly 114 µM), for the others: at the top dose activity change, negative = substrate turnover. 390,000 compounds, 0.01% hits; also: nearly all actives have a fitted effect of over 50% in size
#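 Rat TrxR1, dispensed at 90 nM, was prereduced with 400 uM NADPH (final) for 5 min at ~22 deg C, then incubated with compound 15 min before 400 uM selenite. A first-read NADPH fluorescence drop versus no-compound background flagged substrates.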
# * = called active by the depositor; ? = inconclusive; . = no result shown; [ ] = dose if it differs, or a comment. Hits are enriched below; roughly 5.2% of the tested compounds scored in any of these assays. Calls follow the shape of the dose curve; as a rule, active = well fitted curve in the direction sought with a large enough effect; inconclusive = small, poorly fitted or top-dose-only effect, or another doubt; inactive = no such curve, though single readings can be large; an effect the other way counts as inactive or inconclusive. Unless noted, % is scaled to controls: 0 for no effect and ±100 for the full control effect; potency is read from the fitted curve at half-maximal effect.
SMILES,VDR inh,mIDH1 inhibitor,PLK1 PBD block,rTrxR1 inhibitor,Sfp PPTase inh,TrxR1 substrate
COc1ccc(OC)c(NC(=O)CSc2nnc(C3CCCCC3)o2)c1,0.1%,-8.6%,23.8µM*,19.1%[57.1 µM],3.8%,6.7%
COc1ccc(NC(=O)CSC2=Nc3ccccc3C3=NC(CCC(=O)NCc4ccc(F)cc4)C(=O)N23)cc1Cl (configuration not stated),11.5%,-11.1%,.,12.9%,.,-1.6%
COc1ccccc1CNC(=O)CCNS(=O)(=O)c1cc(Br)cnc1N,-22.6%,13.4%,26.7µM*,10.2%[57.1 µM],15.8%,4.3%[57.1 µM]
CCOC(=O)c1c(CSC(=N)N)n(-c2ccc(Br)cc2)c2cc(Br)c(OC(C)=O)cc12,-5.4%,0.1%,-11.8%,-17.0%,?,-10.6%
CCS(=O)(=O)CCSc1nc2ccccc2o1,7.2%,-5.5%,-4.1%,15.4%,14.1%,10.0%
CC(=O)c1ccc(NS(=O)(=O)c2ccc(Br)s2)cc1,-19.0%,-3.2%,.,-8.2%,.,-3.7%
O=C(c1ccc(Cn2c(=S)[nH]c3ccc(N4CCOCC4)cc3c2=O)cc1)N1CCN(c2ccc(F)cc2)CC1,-22.8%,3.0%,-3.6%,4.8%[57.1 µM],5.7%,15.9%
Cc1ccc2nc(-c3ccccc3)c(-c3ccccc3)nc2c1,23.7%,3.3%,-7.5%,20.4%,-14.9%,15.2%
Cc1ccc(-c2c(C)c(-c3ccc(F)cc3)nc(N)c2C#N)o1,-6.3%,1.9%,-1.1%,-17.6%,17.8µM*,14.7%[57.1 µM]
COc1cc(/C=C2\C(=N)N3N=C(S(C)(=O)=O)SC3=NC2=O)cc(OC)c1OCCOc1ccccc1C,?,-8.2%,29.9µM*,5.0%[57.1 µM],-25.1%,-9.0%
CCCOC(=O)C1=C(C)CS[C@@H]2[C@H](NC(=O)COc3ccccc3)C(=O)N12,.,.,.,-12.8%,.,3.9%
Cc1ccc(-c2nc(-c3cc4c([nH]c3=O)CC(C)(C)CC4=O)sc2C)cc1,4.3%,0.1%,.,-4.9%,.,5.8%
NCCCCCc1nnc(SCC(=O)c2ccc(Cl)cc2)o1,-26.8%,-1.1%,-5.0%,-29.4%,50.1µM*,-6.9%
CCOC(=O)CN1NC2(CCCC(C)C2)NC1=S (configuration not stated),6.1%,1.6%,-3.0%,3.0%,25.1µM*,5.0%
COc1cc(C(=O)Oc2c(Sc3ccccc3)c(C)nn2-c2ccccc2)cc(OC)c1OC,?,14.6%,.,32.5%,.,-3.7%[2.29 µM]
Cc1ccc(Cl)cc1N1CCN(C(=O)Cn2cnc3onc(-c4ccc(F)cc4)c3c2=O)CC1,11.9%,-6.7%,.,7.6%,.,-11.5%
CC1=C(C(=O)OCc2ccccc2)C(c2cccc3ccccc23)NC(=O)N1CCCC(=O)O (configuration not stated),-23.7%,-11.9%,-0.8%,14.9%[57.1 µM],.,11.0%[57.1 µM]
CN(C)Cc1c(C(=O)N/N=C/c2ccc(-c3ccccc3)cc2)nnn1-c1nonc1N,?,-3.5%,21.2µM*,-1.2%[57.1 µM],4.6%,-0.2%[57.1 µM]
N#C/C(=C\c1ccc(O)c(O)c1)C(=O)NCCCCc1ccccc1,?,.,.,.,79.4µM*,.
Cc1ccc(-c2noc(-c3ccc(N4CCOCC4)c([N+](=O)[O-])c3)n2)cc1,1.4%,10.8%,.,1.8%,.,-10.8%
O=C(NC(=S)Nc1ccc(S(=O)(=O)N2CCCC2)cc1)c1cccs1,-29.0%,-0.8%,-8.9%,20µM*,?,-7.4%
C=C(Br)COC(c1ccco1)[C@H](Cc1ccccc1)NC(=O)OC(C)(C)C (some centres not stated),.,.,.,?,.,-11.7%
CCn1c(N)c(C(=O)Nc2ccccc2C(=O)OC)sc1=S,-5.5%,0.2%,11.9µM*,15.3%[57.1 µM],35.5µM*,-4.3%
NNc1nc2ccccc2nc1C(F)(F)F,-28.3%,0.0%,18.9µM*,29.5%,-23.7%,-13.8%[57.1 µM]
O=C(OCn1ncc(Cl)c(Cl)c1=O)c1ccccc1Cl,?,12.5%,?,8.91µM*,4.8%,-5.9%
SMILES,VDR inh,mIDH1 inhibitor,PLK1 PBD block,rTrxR1 inhibitor,Sfp PPTase inh,TrxR1 substrate
CC(C)CCN1C(=O)c2cccc3c(N)ccc(c23)C1=O,-5.8%,2.9%,5.32µM*,30.1%[57.1 µM],.,-7.6%
CCOc1ccccc1N=CC1=C(O)CC(c2ccccc2)CC1=O (configuration not stated),-9.4%,4.4%,12.0%,54.7%,22.1%,170.7%
Cc1cc2c(cc3c(SCc4ccc(Cl)cc4)nnc(C)n32)o1,0.5%,-4.4%,.,13.0%,.,-6.2%
COC(=O)c1ccc(C(NC(=O)OCc2ccccc2)/C(I)=C/[C@@H](C)C(=O)NCc2ccc(C)o2)cc1 (some centres not stated),.,.,.,.,39.8µM*,.
COc1ccc([N+](=O)[O-])c(C=CC(=O)c2ccccn2)c1,.,10.4%,-16.6%,.,.,.
CCC(=S)/C=C1\Sc2ccccc2N1CCCS(=O)(=O)O,70.8µM*,-2.4%,?,?,-103.8%,-7.7%
COc1ccc(-c2nc3cnc(N4CCOCC4)nc3n(C3CC3)c2=O)cc1,8.6%,.,.,.,23.4%,.
COc1cc2c(cc1OC)C1O[C@](CCCCN3C(=O)c4ccccc4C3=O)(C2)Oc2c1c(=O)oc1ccc(F)cc21,.,.,.,.,-19.3%,.
COc1ccc(S(=O)(=O)NCC(c2ccco2)N2CCOCC2)cc1C (configuration not stated),1.0%,-3.4%,.,8.6%[57.1 µM],.,-2.4%[57.1 µM]
COCCn1ccc2c(OCC(=O)Nc3cccc(C(F)(F)F)c3)cccc2c1=O,5.2%,-5.6%,.,11.0%[57.1 µM],.,1.9%[57.1 µM]
CN(C(=O)c1ccc(S(=O)(=O)N2CCCCC2)cc1)C1CCS(=O)(=O)C1 (configuration not stated),3.5%,0.5%,2.5%,15.4%[11.4 µM],.,10.4%[11.4 µM]
CC1CCN(CC(=O)c2cccs2)CC1,1.4%,-0.1%,-9.6%,2.2%[57.1 µM],7.7%,5.8%[57.1 µM]
COc1ccc(C(=S)N2CCOCC2)cc1OC(=O)c1ccc([N+](=O)[O-])cc1,?,12.5%,16.8µM*,-17.6%,50.1µM*,?
